# Assay outcomes (PubChem BioAssay)
# A selection: hits, their analogues and other compounds. The true share with any hit is near 5.4%.
# HPGD block: HPGD (human) dehydrogenase inhibition | 150,000 compounds, 4.3% hits | purified HPGD, NADH fluorescence kinetic, PGE2 substrate | P15428 | Potency, µM, for the others: at the top dose activity change, negative = inhibition, hits mostly inhibitors | AID 894; active means well fitted inhibition curve with a large enough effect, not every such curve was filed as active; inconclusive means small, poorly fitted or top-dose-only effect, or another doubt; inactive means no such curve, though single readings can be large or run the other way; further: potency means the concentration at half of the fitted maximal effect
# Target sequence (P15428 whole entry, looked up): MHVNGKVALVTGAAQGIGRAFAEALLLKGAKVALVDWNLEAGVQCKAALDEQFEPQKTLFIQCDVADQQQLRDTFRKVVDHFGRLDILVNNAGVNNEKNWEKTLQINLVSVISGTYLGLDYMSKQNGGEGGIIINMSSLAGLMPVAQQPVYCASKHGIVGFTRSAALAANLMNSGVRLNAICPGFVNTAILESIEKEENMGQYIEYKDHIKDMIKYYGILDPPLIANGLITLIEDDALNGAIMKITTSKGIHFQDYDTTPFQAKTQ
#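 20 nM HPGD preincubated 15 min at room temperature with compound in 50 mM Tris-HCl pH 8, 0.01% Tween 20. Started with 1 mM NAD+ and 30 uM prostaglandin E2; NADH fluorescence (360/450 nm) read 5 times over 30-s intervals, last minus first.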
# ALOX15B inhib: blocks human 15-lipoxygenase 2 activity | O15296 | purified 15hLO-2, xylenol orange hydroperoxide absorbance | Potency, µM (series often up to 57.1 µM), for inactives: at the top dose activity change, negative = inhibition, hits mostly inhibitors | 110,000 compounds, 0.56% hits; further: potency means the concentration at half of the fitted maximal effect; nearly all actives have a fitted effect of over 60% in size
#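 Purified human 15hLO-2 (50 nM) preincubated 15 min with compound, then 45 uM arachidonic acid for 90 min at RT in 25 mM Hepes pH 7.5, 0.01% Triton X-100. Hydroperoxide detected by Fe-xylenol orange; 573/405 nm absorbance ratio.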
# IMPase Li cell: membrane-permeable IMPase blocker, potentiated with lithium. 210,000 compounds, 0.35% hits. Potency, µM (highest dose often 59.4 µM), for the others: at the highest dose activity, negative = IMPase inhibition, actives largely listed as inhibitors. CHO-M1 cells, IP1 TR-FRET (IP-One), carbachol + lithium. AID 1457;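 further: IP1 builds up when IMPase is blocked and the TR-FRET signal falls; potency means the concentration at half of the fitted maximal effect; plate controls were basal vehicle for no effect and high inhibitor control for full effect; nearly all actives have a fitted effect of over 50% in size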
#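 CHO-M1, 2000 cells/well, 16–30 h culture; cpd + low Li+, 30 min 37C; lysis with d2-IP1/Eu-anti-IP1 Ab, 10 min RT; TR-FRET 665/620 ratio and 620 channel; AC50 via Hill.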
# IMPase inh: cell-permeable inhibitors of inositol monophosphatase (IMPase). P97697. CHO-M1 cells, IP1 accumulation, HTRF TR-FRET ratio. inhibition (IP1 accumulation), % at 46.1 µM. 120,000 tested, under 10 active. AID 901; active means well fitted curve in the direction sought with a large enough effect in the signal ratio, not every such curve was filed as active; inconclusive means small, poorly fitted or top-dose-only effect, or a change in a side signal; inactive means no such curve, though single readings can be large or run the other way; the % refers to the signal ratio;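 further: cells stimulated with carbachol in lithium chloride buffer; plate controls were DMSO basal wells for no effect and reference inhibitor wells for full effect; higher means more IMPase inhibition seen as more IP1 and lower FRET ratio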
# Target sequence (P97697 whole entry, looked up): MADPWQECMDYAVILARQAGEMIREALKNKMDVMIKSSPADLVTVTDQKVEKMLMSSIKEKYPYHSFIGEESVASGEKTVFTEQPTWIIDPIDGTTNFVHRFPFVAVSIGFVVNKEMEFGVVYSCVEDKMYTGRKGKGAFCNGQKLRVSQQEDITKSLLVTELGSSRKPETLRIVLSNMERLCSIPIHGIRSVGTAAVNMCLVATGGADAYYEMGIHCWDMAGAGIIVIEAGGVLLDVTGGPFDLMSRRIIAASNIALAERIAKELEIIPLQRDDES
#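 Seeded CHO-M1 cells were dosed with compound at up to 46 uM, stimulated with carbachol for 30 min, then lysed in IP-One detection reagents. Higher IP1 lowers the TR-FRET signal.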
# PNC inhibitor: perinucleolar compartment assembly inhibition; PC3M PTB-GFP, PNC prevalence imaging, 16 h; hits give low values; activity change (PNC), negative = inhibition, % at 10 µM; 140,000 compounds, 3.1% hits; AID 2417;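 active means readout at or below -70, meaning at least 70% loss of cells showing the perinucleolar compartment, a nuclear body marking cancer cells; inconclusive means readout between -30 and a set limit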;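 further: plate controls were DMSO wells for no effect and camptothecin positive control wells for full effect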
#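 PC3M cells stably expressing PTB-GFP, 750–1000 cells/well, treated 16 h at 37 °C with compound (23 nl of library stock), in duplicate. After paraformaldehyde fixation and Hoechst stain, imaged at 20x; PNC prevalence scored by image analysis.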
# 12-hLO inh: inhibitors of human 12-lipoxygenase (ALOX12) | P18054 | purified 12-hLO, xylenol orange hydroperoxide absorbance | Potency, µM (highest dose often 57.1 µM), for the others: at the top dose activity change, negative = inhibition, hits mostly inhibitors | 150,000 compounds, 0.12% hits | AID 1452; further: potency means the concentration at half of the fitted maximal effect; nearly all actives have a fitted effect of over 55% in size
#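 Purified human 12hLO (150 nM final) was preincubated with compounds for 15 min at room temperature in 25 mM Hepes pH 7.0, 0.01% Triton X-100, then reacted with 40 uM arachidonic acid for 30 min. Hydroperoxide was detected with ferrous iron/xylenol orange.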
# Starred values were filed as active, the others as inactive; ? = inconclusive; . = not tested or not shown; [ ] = dose if it differs, or a comment. Unless noted, the call rests on the fitted dose curve; in most records, active means well fitted curve in the direction sought with a large enough effect; inconclusive means small, poorly fitted or top-dose-only effect, or another doubt; inactive means no such curve, though single readings can be large; an effect the other way counts as inactive or inconclusive. Unless noted, on the % scale 0 is the no-effect control and ±100 the full control effect.
SMILES,HPGD block,ALOX15B inhib,IMPase Li cell,IMPase inh,PNC inhibitor,12-hLO inh
CCOC(=O)N1N=C(c2ccc(C)cc2)CC1(O)C(F)(F)F (centres undefined),0%,2%,0%,3,?,-9%
CCOC(=O)c1cnc2c(ccc3ccccc32)c1Nc1ccc(C(C)=O)cc1,.,.,.,6,.,.
Cc1ccc(C(=N)c2ccccc2Cc2cccc3ccccc23)c2ccccc12,1%,22%[11.4 µM],-2%,.,.,4%[11.4 µM]
Cc1ccccc1Cn1nnc2sc3c(c2c1=O)CCCC3,.,.,.,11,.,.
Cc1cc(C(=O)N/N=C2\CC(=O)CC(C)(C)C2)c(C)n1-c1ccccc1,-22%,.,7%,.,-95*,-6%
S=c1[nH]nc(C2CC2c2ccc(Cl)cc2)n1-c1ccc(Cl)cc1 (centres undefined),5µM*,.,-3%,.,-16,-29%
C[C@@H](C(=O)O)c1ccc(C(=O)c2ccccc2)s1,14µM*,0%[25.6 µM],3%,-6[20.6 µM],.,-3%[25.6 µM]
N#Cc1nc(-c2ccco2)oc1N1CCN(c2cccc(Cl)c2)CC1,?,-3%,40%[38.3 µM],3,-82*,-4%
CN1CCN(c2ncc3nc(-c4cccc(C#N)c4)c(=O)n(CCC#N)c3n2)CC1,.,-6%,-6%,.,.,.
CS(=O)(=O)c1ccc(Cn2c3c(c4cc(F)cc(F)c42)CCC[C@H]3CC(=O)O)cc1,34%,-30%,12%,-3,.,-11%
COCCn1nnnc1CN1CCC(Cc2ccccc2)CC1,-9%,.,2%,-11,-100*,4%
Cc1cccc(NC(=O)CCN2CCN(c3ccccc3F)CC2)c1,.,.,.,9,.,.
CN(c1ccccc1)S(=O)(=O)c1ccc(C(=O)Nc2nccs2)cc1,-11%,36%,-16%[38.3 µM],6,-5,1%
COC(=O)c1ccc(C(NC(=O)OCc2ccccc2)/C(=C/[C@@H](C)C(=O)Nc2ccc(OC)cc2)c2cccnc2)cc1 (some centres undefined),-16%,5%,-3%,.,.,1%
O=C(COc1ccccc1Br)NCc1ccco1,25µM*,-4%,21%[38.3 µM],13,-24,1%
CC(C)(C)NC(=O)COC(=O)c1ccccc1Nc1ccc(SC(F)F)cc1,?,.,5%,.,11,-5%
O=C1c2cccc3cccc(c23)C(=O)N1c1cccnc1,.,-1%,.,-16,25,-5%
COC(=O)Cn1c(=NC(=O)c2ccc([N+](=O)[O-])s2)sc2cc(Br)ccc21,-14%,.,-3%,.,-93*,-2%
Cn1cccc1C(=O)N1CCC[C@@]2(CCN(Cc3ccccc3)C2)C1,-8%,2%,15%,.,.,2%
COc1ccc(CN(Cc2cc3cc4c(cc3[nH]c2=O)OCO4)C(=O)NC2CCCCC2)cc1,?,9%[11.4 µM],22%[38.3 µM],-3[1.84 µM],-97*,-4%
O=c1c(-c2cc(F)cc(F)c2)nc2cnc(N3CCNCC3)nc2n1CCc1ccccc1,-29%,42%,5%,.,.,4%
CCc1cccc(NC(c2ccccc2)c2nnc(-c3ccccc3F)o2)c1 (centres undefined),.,.,.,1,.,.
CC(C)(C)OC(=O)N1CCC(C(=O)N[C@@H](Cc2ccccc2)C(=O)O)(c2ccccc2)CC1,-1%,.,-11%,.,1,-2%
COc1cccc(NC(=O)CSc2ccccn2)c1,28µM*,-5%,3%[38.3 µM],-1,-26,-3%
CCOCCOC(=O)c1cccc(NC(=O)OCC)c1,-24%,5%,7%[38.3 µM],-2,-19,1%
CC(C)[C@H](NC(=O)Nc1cccc(Br)c1)C(=O)O,3%,.,-2%,.,-91*,0%
CC1CCN(Cc2c(O)ccc3c(=O)c(-c4cccc(Cl)c4)c(C(F)(F)F)oc23)CC1,.,.,.,-1,.,.
O=C(c1cc2ncc(Br)cn2n1)N1CCOCC1,22µM*,0%,-15%[38.3 µM],9,-5,1%
